# Measurements from PubChem BioAssay (NCATS).
# Records with an inconclusive call do not appear. A call without a number means that no potency is given here. The source made the active and inactive calls. Unless noted, calls follow the shape of the dose curve; as a rule, active = well fitted curve in the direction sought with a large enough effect; inconclusive = small, poorly fitted or top-dose-only effect, or another doubt; inactive = no such curve, though single readings can be large; an effect the other way counts as inactive or inconclusive.
# Columns and labels:
# [1] = qHTS Assay for Lipid Storage Modulators (AID 1519; calls by dose curve); conditions: Drosophila S3 cells, BODIPY lipid droplet/cell ratio, laser cytometry, cells loaded with oleic acid
# Procedure, shortened: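 Cells seeded at 5,000 per well were treated with compounds over a concentration series and loaded with oleic acid (400 uM, as added). Lipid droplet fluorescence (488 nm excitation, 500-530 nm channel) was read by laser-scanning cytometry and normalized to 20 uM Triacsin C.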
# [2] = biological target: Alpha-galactosidase A (Homo sapiens) (UniProt P06280); assay: Counterscreen for Glucocerebrosidase Inhibitors: qHTS Assay for Human alpha-Galactosidase at pH 4.5 (AID 992); conditions: purified enzyme, fluorogenic substrate; series mostly up to 76.9 µM
# Procedure, shortened: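 Concentration-response curves (0.7 nM to 77 uM final) were modeled with the Hill equation to give AC50. Reactions: 2 nM enzyme, 80 uM fluorogenic alpha-galactoside, pH 4.5 citric acid buffer, 20 min, room temperature.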
# [3] = biological target: alpha-glucosidase (Oryza sativa, rice) (UniProt Q653V4); assay: Counterscreen for Glucocerebrosidase Inhibitors: qHTS Assay for Rice alpha-Glucosidase at pH 5.0 (AID 997); conditions: rice alpha-glucosidase enzyme activity; series mostly up to 76.9 µM
# Procedure, shortened: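 Rice alpha-glucosidase (4 nM final) with 400 uM 4-methylumbelliferyl-alpha-D-glucopyranoside in citrate buffer pH 5.0, 20 min at room temperature, stopped at pH 10; fluorescence 365/440 nm, compounds 0.7 nM–77 uM, AC50 from Hill fits.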
# [4] = Validation of Assay for Modulators of Lamin A Splicing (AID 1459; active = well fitted curve in the direction sought with a large enough effect in the signal ratio; the % refers to the signal ratio;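 also: cells exposed to compound for two days before reading; ratio rise marks activators and ratio drop marks inhibitors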); conditions: Lamin A splicing dual RFP/GFP fluorescence reporter; series mostly up to 9.22 µM
# Procedure, shortened: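 Dual-reporter HeLa S3 line (lamin A-EGFP minigene, DsRed2) treated with compounds 48 hrs, 0.5% DMSO final. Endpoint: EGFP/DsRed2 total intensity ratio from laser-scanning microplate cytometry.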
# [5] = biological target: DNA repair nuclease/redox regulator APEX1 (Homo sapiens) (UniProt P27695); assay: qHTS Validation Assay for Inhibitors of the Human Apurinic/apyrimidinic Endonuclease 1 (APE1) (AID 1705;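 also: TAMRA fluorescence gain over two minutes as APE1 cuts a quenched THF abasic duplex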); conditions: purified APE1 endonuclease activity, fluorescence, titration; series mostly up to 57.1 µM
# Procedure, shortened: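 Substrate: 50 nM final fluorophore/quencher THF-abasic duplex. Enzyme preincubated with compounds 15 min, RT. Progress derived from fluorescence difference, third minus first kinetic read.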
# [6] = Counterscreen for APE1 Inhibitors: Fluorescent Dye Displacement Validation Assay (AID 1707); conditions: fluorescent dye displacement from DNA; series mostly up to 57.1 µM
# Procedure, shortened: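 Assay buffer: Tris-HCl pH7.5 with 50mM NaCl, 2 mM MgCl2, 0.01% Tween-20. Dye 250 nM, duplex 50 nM final. Readout: decrease in ThO endpoint fluorescence, 480 nm excitation, 540 nm emission.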
# [7] = biological target: Endonuclease 4 (Escherichia coli (strain K12)) (UniProt P0A6C1); assay: Counterscreen for APE1 Inhibitors: qHTS Validation Assay for Inhibitors of Endonuclease IV (AID 1708); conditions: E. coli endonuclease IV, DNA cleavage fluorescence; series mostly up to 57.1 µM
# Procedure, shortened: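 Enzymatic AP-site incision assay using a double-stranded THF substrate labelled with TAMRA and BHQ-2; released fluorescence signals activity. Enzyme 2 nM, substrate 50 nM, 15 min compound preincubation.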
# [8] = qHTS for differential inhibitors of proliferation of Plasmodium falciparum line GB4 (AID 1816); conditions: Potency: Plasmodium falciparum GB4 proliferation inhibition; series mostly up to 28.7 µM;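 also: parasite growth measured after 72 h incubation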; also: potency is read from the fitted curve at half-maximal effect
# [9] = qHTS for differential inhibitors of proliferation of Plasmodium falciparum line 3D7 (AID 1876); also: potency is read from the fitted curve at half-maximal effect; conditions: P. falciparum 3D7 proliferation inhibition; series mostly up to 28.7 µM
# [10] = qHTS for differential inhibitors of proliferation of Plasmodium falciparum line D10 (AID 1877); conditions: series mostly up to 28.7 µM;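 also: parasites grown with compound for 72 h before DNA staining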; also: potency is read from the fitted curve at half-maximal effect
# [11] = qHTS for differential inhibitors of proliferation of Plasmodium falciparum line Dd2 (AID 1882); conditions: Potency: Plasmodium falciparum Dd2 proliferation inhibition; series mostly up to 28.7 µM; also: nearly all actives have a fitted effect of over 65% in size; also: potency is read from the fitted curve at half-maximal effect;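 as to activity change, negative = inhibition: compound exposure of 72 h on infected erythrocytes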
# Procedure, shortened: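 SYBR Green I DNA fluorescence read-out, ex 485/em 535 nm. Signals were normalized to 0.29 uM artemisinin and DMSO wells, then corrected using vehicle-only plates flanking each stack. Parasite growth ran 72 h in erythrocytes before lysis.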
# [12] = qHTS for differential inhibitors of proliferation of Plasmodium falciparum line HB3 (AID 1886); conditions: Potency: Plasmodium falciparum HB3 proliferation inhibition; series mostly up to 28.7 µM;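 also: parasites grown with compound for 72 h before SYBR Green readout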; also: potency is read from the fitted curve at half-maximal effect
# [13] = qHTS Assay for Modulators of Human Peripheral Myelin Protein 22 (PMP22) Expression/Activity (AID 1967; active = well fitted curve in the direction sought with a large enough effect in the signal ratio; the % refers to the signal ratio); conditions: Cell-based PMP22 reporter, dual-color luciferase ratio, 0% = compound-free control cells, mouse Pmp22 promoter in mouse Schwann cells; series mostly up to 115 µM
# Procedure, shortened: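 Engineered MSC80 cells, Pmp22-promoter green and EF-alpha red luciferase reporters; 24h compound treatment at 37 °C. Concentration-response fits on green, red and ratio signals, each overlap-corrected, with %Activity normalized to untreated wells.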
# [14] = biological target: Ferritin light chain (Equus caballus) (UniProt P02791); assay: qHTS Validation Assay for Identification of Novel General Anesthetics (AID 2323); conditions: horse apoferritin, anesthetic-site fluorescent probe displacement; series mostly up to 76.9 µM
# Procedure, shortened: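 Normalized fluorescence response, scaled between free 1-AMA and 1-AMA/apoferritin complex, fitted to a four-parameter Hill equation for concentration-effect values. Binding mix: 10 uM horse-spleen apoferritin, 50% saturated 1-AMA in PBS; read 380/535 nm after 10 min.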
# [15] = biological target: ATP-dependent DNA helicase Q1 (Homo sapiens) (UniProt P46063); assay: qHTS Validation Assay for Inhibitors of RecQ-Like Dna Helicase 1 (RECQ1) (AID 2353); conditions: recombinant RECQ1 helicase DNA unwinding assay; series mostly up to 25.6 µM
# Procedure, shortened: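 50 nM RECQ1T1 preincubated 15 min with compound in Tris pH 8.0 buffer with MgCl2, DTT, Tween-20 and 2.5 ug/ml poly(dI-dC); started with 200 nM TAMRA/BHQ-2 forked duplex and 2 mM ATP. Unwinding read as fluorescence (525/598 nm), two reads 2 h apart.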
# [16] = qHTS for differential inhibitors of proliferation of Plasmodium falciparum line 7G8 (AID 1815); conditions: Plasmodium falciparum 7G8 proliferation inhibition; series mostly up to 28.7 µM;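 also: parasite growth measured after three days of incubation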; also: potency is read from the fitted curve at half-maximal effect
# [17] = qHTS for differential inhibitors of proliferation of Plasmodium falciparum line W2 (AID 1883); conditions: Potency: Plasmodium falciparum W2 proliferation inhibition; series mostly up to 28.7 µM;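 also: parasites grown with compound for 72 h before lysis and staining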; also: potency is read from the fitted curve at half-maximal effect
# [18] = Cell Viability - LYMP1-002 - Assay at 24 hr (AID 993); conditions: LYMP1-002 lymphoblastoid cells viability; series mostly up to 92.2 µM
# Procedure, shortened: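 Human lymphoblastoid LYMP1-002 cells, 2500/well in complete medium, were treated with compounds for 24 h at 37 C; intracellular ATP was read by CellTiter-Glo luminescence. AC50 values came from Hill-equation fits of qHTS concentration-response data.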
# [19] = Cell Viability - LYMP1-002 - Assay at 40 hr (AID 994); conditions: LYMP1-002 lymphoblastoid cell viability; series mostly up to 92.2 µM; also: nearly all actives have a fitted effect of over 60% in size
# Procedure, shortened: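 Human lymphoblastoid cells, 2500/well in complete medium, were preincubated 5 hr at 37 C, then exposed to compounds for 40 hr at 37 C. Intracellular ATP was read by CellTiter-Glo luminescence after 30 min at room temperature; AC50 from Hill-equation fits.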
# [20] = qHTS Assay for Identification of Small Molecule Inducers of Hypoxia Response (AID 2120; active = well fitted curve in the direction sought with a large enough effect in the signal ratio, with a control signal flat, not every such curve was filed as active; the % refers to the signal ratio); conditions: hypoxia response reporter cells, beta-lactamase ratio readout; series mostly up to 104 µM
# Procedure, shortened: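 HRE-beta-lactamase reporter in CellSensor HRE-bla ME-180 cells, 2500 cells/well in Opti-MEM with 0.5% dialyzed FBS; compounds tested as titration series, 17 h at 37 degrees C. CCF4 substrate 2.5 h at room temperature; AC50 from 460/530 nm ratio.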
# [21] = measured here: cell count channel max response
# [22] = measured here: lipid channel max response
# Chain of Ferritin light chain (Equus caballus) (P02791 2-175 limits assumed): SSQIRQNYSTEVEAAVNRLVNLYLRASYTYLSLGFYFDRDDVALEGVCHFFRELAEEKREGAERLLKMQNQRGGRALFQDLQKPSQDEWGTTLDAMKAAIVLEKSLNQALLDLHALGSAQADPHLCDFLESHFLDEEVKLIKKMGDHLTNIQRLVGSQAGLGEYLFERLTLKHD
# Chain of Alpha-galactosidase A (Homo sapiens) (P06280 whole entry, looked up): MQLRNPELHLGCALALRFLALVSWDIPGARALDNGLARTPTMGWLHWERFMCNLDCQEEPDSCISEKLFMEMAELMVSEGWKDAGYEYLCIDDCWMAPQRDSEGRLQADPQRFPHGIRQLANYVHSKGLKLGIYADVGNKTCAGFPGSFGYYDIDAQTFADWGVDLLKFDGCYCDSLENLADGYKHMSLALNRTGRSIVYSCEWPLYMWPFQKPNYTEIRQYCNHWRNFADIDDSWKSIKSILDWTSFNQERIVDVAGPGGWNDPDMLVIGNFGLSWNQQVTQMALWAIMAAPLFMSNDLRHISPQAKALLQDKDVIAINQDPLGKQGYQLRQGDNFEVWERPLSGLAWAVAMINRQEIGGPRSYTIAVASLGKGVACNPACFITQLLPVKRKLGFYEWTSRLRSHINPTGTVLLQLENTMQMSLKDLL
# Chain of ATP-dependent DNA helicase Q1 (Homo sapiens) (P46063 whole entry, looked up): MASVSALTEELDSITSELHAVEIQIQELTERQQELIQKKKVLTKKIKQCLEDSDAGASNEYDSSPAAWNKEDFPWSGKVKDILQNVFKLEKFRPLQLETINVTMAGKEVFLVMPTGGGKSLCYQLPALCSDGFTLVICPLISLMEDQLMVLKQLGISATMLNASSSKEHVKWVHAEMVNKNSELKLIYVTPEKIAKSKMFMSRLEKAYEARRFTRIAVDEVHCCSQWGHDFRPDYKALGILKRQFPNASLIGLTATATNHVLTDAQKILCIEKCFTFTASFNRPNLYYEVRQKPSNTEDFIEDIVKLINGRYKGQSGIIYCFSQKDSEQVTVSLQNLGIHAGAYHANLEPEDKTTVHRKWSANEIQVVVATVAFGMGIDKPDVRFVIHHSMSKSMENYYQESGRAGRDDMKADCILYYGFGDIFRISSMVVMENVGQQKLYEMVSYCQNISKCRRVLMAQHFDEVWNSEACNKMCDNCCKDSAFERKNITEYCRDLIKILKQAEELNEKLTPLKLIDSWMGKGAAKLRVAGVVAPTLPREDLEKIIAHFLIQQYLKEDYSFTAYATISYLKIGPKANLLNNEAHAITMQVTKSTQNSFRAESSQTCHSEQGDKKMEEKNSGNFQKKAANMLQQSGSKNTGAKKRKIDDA
# Chain of DNA repair nuclease/redox regulator APEX1 (Homo sapiens) (P27695 whole entry, looked up): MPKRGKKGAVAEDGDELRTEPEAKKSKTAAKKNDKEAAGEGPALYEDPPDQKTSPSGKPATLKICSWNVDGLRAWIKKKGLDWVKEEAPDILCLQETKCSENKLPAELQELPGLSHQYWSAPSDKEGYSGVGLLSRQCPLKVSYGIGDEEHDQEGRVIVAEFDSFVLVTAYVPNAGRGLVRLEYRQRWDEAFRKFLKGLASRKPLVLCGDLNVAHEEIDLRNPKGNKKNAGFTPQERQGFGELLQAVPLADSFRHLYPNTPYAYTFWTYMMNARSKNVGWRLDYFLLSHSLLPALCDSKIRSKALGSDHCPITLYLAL
structure (smiles),measurement,setting,value
CCN(CC)CCOc1ccc(/C(=C(\Cl)c2ccccc2)c2ccccc2)cc1,"activity change, negative = inhibition",[1]; at 57.5 µM (top of the series),-1.21% (inactive)
same,max response,[1]; [21],9.36%
same,max response,[1]; [22],11.5%
COc1ccccc1N1CCN(CCN2C(=O)CC3(CCCC3)CC2=O)CC1,outcome,[2],inactive
same,outcome,[3],inactive
same,outcome,[4],inactive
same,outcome,[5],inactive
same,outcome,[6],inactive
same,outcome,[7],inactive
same,Potency,[8],inactive
same,Potency,[9],inactive
same,Potency,[10],inactive
same,Potency,[11],inactive
same,Potency,[12],inactive
same,outcome,[13],inactive
same,outcome,[14],inactive
same,outcome,[15],inactive
OC(CCCN1CCCCC1)(c1ccccc1)c1ccccc1,"activity change, negative = inhibition",[1]; at 25.7 µM (top of the series),-0.646% (inactive)
same,max response,[1]; [21],10.3%
same,max response,[1]; [22],9.61%
C1N2CN3CN1CN(C2)C3,"activity change, negative = inhibition",[1]; at 57.5 µM (top of the series),4.78% (inactive)
same,max response,[1]; [21],-0.0775%
same,max response,[1]; [22],6.42%
COC(=O)c1c(Cl)c(Cl)c(C(=O)OC)c(Cl)c1Cl,"activity change, negative = inhibition",[1]; at 57.5 µM (top of the series),5.84% (inactive)
same,max response,[1]; [21],15.4%
same,max response,[1]; [22],24.6%
Cc1ncc(CO)c(CO)c1O,"activity change, negative = inhibition",[1]; at 25.7 µM (top of the series),-0.151% (inactive)
same,max response,[1]; [21],0.978%
same,max response,[1]; [22],-0.91%
Cc1ccc2c(Cl)cc(Cl)c(O)c2n1,"activity change, negative = inhibition",[1]; at 57.5 µM (top of the series),4.67% (inactive)
same,max response,[1]; [21],-3.23%
same,max response,[1]; [22],2.66%
Brc1ccc([C@H]2CN3CCSC3=N2)cc1,outcome,[2],inactive
same,outcome,[3],inactive
same,outcome,[4],inactive
same,"activity change, negative = inhibition",[1]; at 57.5 µM (top of the series),0.192% (inactive)
same,max response,[1]; [21],-9.46%
same,max response,[1]; [22],-7.25%
same,outcome,[5],inactive
same,outcome,[6],inactive
same,outcome,[7],inactive
same,Potency,[16],11.2 µM (active)
same,Potency,[8],12.6 µM (active)
same,Potency,[10],inactive
same,Potency,[17],7.94 µM (active)
same,outcome,[13],inactive
same,outcome,[15],inactive
O=C1NC(c2cccc([N+](=O)[O-])c2)=CCN1c1ccccc1O,outcome,[2],inactive
same,outcome,[3],inactive
same,outcome,[4],inactive
same,outcome,[5],inactive
same,outcome,[6],inactive
same,outcome,[7],inactive
same,Potency,[16],inactive
same,Potency,[8],inactive
same,Potency,[9],inactive
same,Potency,[10],inactive
same,Potency,[11],inactive
same,Potency,[12],inactive
same,outcome,[13],inactive
same,outcome,[15],inactive
C[N+](C)(C)CCO,outcome,[2],inactive
same,outcome,[3],inactive
same,outcome,[4],inactive
same,outcome,[5],inactive
same,outcome,[6],inactive
same,Potency,[16],inactive
same,Potency,[8],inactive
same,Potency,[9],inactive
same,Potency,[10],inactive
same,Potency,[11],inactive
same,Potency,[17],inactive
same,Potency,[12],inactive
same,outcome,[13],inactive
same,outcome,[14],inactive
same,outcome,[15],inactive
Cc1cc(C(C)(C)C)c(O)c(C(C)(C)C)c1,Potency,[18],inactive
same,Potency,[19],inactive
same,"activity change, negative = inhibition",[1]; at 57.5 µM (top of the series),4.82% (inactive)
same,max response,[1]; [21],4.25%
same,max response,[1]; [22],10.5%
same,outcome,[20],inactive
CCOC(=O)NNc1nncc2ccccc12,"activity change, negative = inhibition",[1]; at 25.7 µM (top of the series),0.543% (inactive)
same,max response,[1]; [21],-3.66%
same,max response,[1]; [22],-3.48%
CN(C)c1cc2c(Nc3ccc4c(cnn4Cc4ccccc4)c3)ncnc2cn1,outcome,[2],inactive
same,outcome,[3],inactive
same,outcome,[4],inactive
same,outcome,[6],inactive
same,Potency,[16],5.01 µM (active)
same,Potency,[8],3.16 µM (active)
same,Potency,[9],3.55 µM (active)
same,Potency,[10],10 µM (active)
same,Potency,[11],11.2 µM (active)
same,Potency,[17],3.55 µM (active)
same,Potency,[12],4.47 µM (active)
same,outcome,[14],inactive
same,outcome,[15],inactive
O=C(O)/C=C(\CC(=O)O)C(=O)O,"activity change, negative = inhibition",[1]; at 57.5 µM (top of the series),3.99% (inactive)
same,max response,[1]; [21],-7.3%
same,max response,[1]; [22],1.94%
NCC(=O)O,"activity change, negative = inhibition",[1]; at 57.5 µM (top of the series),-2.71% (inactive)
same,max response,[1]; [21],5.73%
same,max response,[1]; [22],4.04%
CN(C(=O)C(Cl)Cl)c1ccc(OC(=O)c2ccco2)cc1,"activity change, negative = inhibition",[1]; at 25.7 µM (top of the series),-19.5% (inactive)
same,max response,[1]; [21],-11.9%
same,max response,[1]; [22],-28.6%
Nc1ncnc2nc[nH]c12,"activity change, negative = inhibition",[1]; at 57.5 µM (top of the series),6.5% (inactive)
same,max response,[1]; [21],12.7%
same,max response,[1]; [22],22.5%
O=C(CCCCC(=O)Nc1c(I)cc(I)c(C(=O)O)c1I)Nc1c(I)cc(I)c(C(=O)O)c1I,"activity change, negative = inhibition",[1]; at 25.7 µM (top of the series),-0.504% (inactive)
same,max response,[1]; [21],-3.67%
same,max response,[1]; [22],-4.34%
COc1cccc2c1[C@@H]1CN(CCCCn3c(=O)[nH]c4c(sc5ncc(-c6ccccc6)nc54)c3=O)C[C@@H]1CO2,outcome,[4],inactive
same,"activity change, negative = inhibition",[1]; at 57.5 µM (top of the series),0.568% (inactive)
same,max response,[1]; [21],7.98%
same,max response,[1]; [22],9.55%
same,outcome,[5],inactive
same,outcome,[6],inactive
same,Potency,[16],11.2 µM (active)
same,Potency,[11],inactive
same,outcome,[15],inactive
